# ChEMBL document CHEMBL3433997, “St. Jude Leishmania screening dataset” (2016)
# Experiments:
# Format in all cases: functional
# [1] = target: Solute carrier family 2, facilitated glucose transporter member 1 (Homo sapiens) (UniProt P11166); test: ST_JUDE_LEISH: Cytotoxicity at 2uM final concentration against transgenic Leishmania Mexicana promastigotes LmGLUT1 that are glucose transport deficient and complemented with the human glucose transporter GLUT1. Activity is measured by DNA content using SYBR green in vitro
# Chain of Solute carrier family 2, facilitated glucose transporter member 1 (Homo sapiens) (P11166 whole entry): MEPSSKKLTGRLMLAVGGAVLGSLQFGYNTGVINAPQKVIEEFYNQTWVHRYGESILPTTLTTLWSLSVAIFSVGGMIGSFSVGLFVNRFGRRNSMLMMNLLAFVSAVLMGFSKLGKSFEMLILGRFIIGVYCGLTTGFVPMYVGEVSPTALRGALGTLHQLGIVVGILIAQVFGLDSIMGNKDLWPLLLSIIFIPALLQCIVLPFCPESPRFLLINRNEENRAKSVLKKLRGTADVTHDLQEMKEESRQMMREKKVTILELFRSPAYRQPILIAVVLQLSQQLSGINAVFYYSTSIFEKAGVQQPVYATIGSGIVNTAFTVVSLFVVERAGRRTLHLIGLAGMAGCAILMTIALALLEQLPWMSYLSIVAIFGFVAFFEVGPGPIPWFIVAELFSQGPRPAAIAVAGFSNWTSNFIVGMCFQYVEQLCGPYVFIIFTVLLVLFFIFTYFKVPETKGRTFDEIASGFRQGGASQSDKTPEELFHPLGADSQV
# [2] = target: Hexose transporter 1 (Plasmodium falciparum) (UniProt O97467); test: ST_JUDE_LEISH: Cytotoxicity at 2uM final concentration against transgenic Leishmania Mexicana promastigotes LmPfHT that are glucose transport deficient and complemented with the Plasmodium falciparum hexose transporter. Activity is measured by DNA content using SYBR green in vitro
# [3] = target: Glucose transporter (Leishmania mexicana) (UniProt O61059); test: ST_JUDE_LEISH: Cytotoxicity at 2uM final concentration against transgenic Leishmania Mexicana promastigotes LmGT2 that are glucose transport deficient and complemented with the L. Mexicana glucose transporter 2. Activity is measured by DNA content using SYBR green in vitro
SMILES,inhibition [1] [%],inhibition [2] [%],inhibition [3] [%]
O=C(Nc1ccc(C(F)(F)F)cc1)N[C@H]1CCN(CCCCCNC(=O)C2CC2c2ccc(Cl)c(Cl)c2)C1 (stereo partly specified),3.36,2.73,2.17
Fc1ccc2[nH]c(-c3cccc(-c4cccc(CNCc5ccccc5)c4)c3)nc2c1,0.07,-0.96,-0.93
O=C(/C=C/c1cccc2ccccc12)NCCCCCN1CCC(c2c[nH]c3ccccc23)CC1,0.55,1.35,2.9
CCn1ccc2c(N3CCCS3(=O)=O)cc(C(=O)N[C@@H](Cc3ccccc3)[C@H](O)CNC3CCCCC3)cc21,-0.74,1.64,5.33
CCNc1cc(C(=O)N[C@@H](Cc2ccccc2)[C@H](O)CNCc2cccc(-n3ccnc3)c2)cc(N2CCCC2=O)c1,-1.37,-0.52,1.12
CC(=O)OCCN1C(=O)c2ccc3c4c(ccc(c24)C1=O)C(=O)N(CCOC(C)=O)C3=O,3.05,2.04,0.78
CCN(CC)CCN(Cc1ccc(-c2ccc(Cl)cc2)cc1)C(=O)Cn1cc(CN(C)C)c(=O)nc1SCc1ccc(F)cc1,0.45,0.54,1.16
Cc1[nH]c(C)c(-c2ccc(-c3ccc(F)cc3)nc2)c(=O)c1Br,0.98,1.82,1.04
COc1cccc(C=NNc2cc(C)nc3c(OC)cccc23)c1,3.12,1.32,0.35
COc1cccc(CNC(=O)c2ccnc(-c3ccc(CNCCOc4ccccc4)cc3)c2)c1,1.12,1.69,1.51
COc1cccc(CNC(=O)c2cccc(-c3cccc(CN4CCC(N5CCCC5)CC4)c3)n2)c1,4.26,4.42,6.93
O=C(Nc1ccc(N2CCCCC2)c(Cl)c1)c1ccco1,0.11,0.86,-1.58
COc1cc(NCCCNC(=O)c2ccc(Cl)c(Cl)c2)nc2ccccc12,5.42,5.69,5.08
c1ccc(-c2ccc3c(Nc4ccc5[nH]ccc5c4)ccnc3c2)nc1,-1.13,0.56,-0.96
O=C(Nc1cccc(-c2cccc(-c3nc4ccccc4[nH]3)c2)c1)Nc1ccc(Cl)c(Cl)c1,6.2,6.7,7.6
Cc1ccccc1-c1nc2c(CN3CCC(O)(c4ccccc4)CC3)c(O)ccc2[nH]1,11.5,8.82,8.8
O=C(N[C@H]1CCN(CCc2ccc(O[C@H]3CCNC3)cc2)C1)c1ccc(Cl)c(Cl)c1,14.2,10.1,14.5
COc1ccccc1C1CN(CCNC(=O)c2nc(C)c[nH]2)Cc2ccccc2O1 (stereo unspecified),0.43,2.02,5.66
c1ccc(-c2ccc3c(Nc4ccc5[nH]ncc5c4)ccnc3c2)nc1,4.92,4.75,5.04
N#Cc1cccc(-c2cnc(N)c(-c3nc4cc(S(N)(=O)=O)ccc4[nH]3)c2)c1,1.03,1.38,2.21
Oc1ccccc1CN1CCC2(CCCN(Cc3ccccc3F)C2)C1 (stereo unspecified),2.03,-1.06,1.57
O=C(C=Cc1cccs1)N(CCCn1ccnc1)c1nc2ccc(F)cc2s1,4.66,4.09,2.51
COc1ccccc1C1CCN(C2CCC(NC(=O)/C=C/c3ccc4c(c3)OC(F)(F)O4)CC2)CC1 (stereo unspecified),4.33,4.26,1.28
COc1ccc2nc(C)cc(Nc3ccc(Oc4ccc5ccccc5c4Cl)c(Cl)c3)c2c1,13.7,12.6,8.39

SMILES,inhibition [1] [%],inhibition [2] [%],inhibition [3] [%]
Cc1cccc2nc(-c3ccc(-c4ccc(CN5CCN(c6cnccn6)CC5)cc4)s3)[nH]c12,11.9,9.41,9.78
CC(Sc1nnc(-c2cccs2)[nH]1)C(=O)c1c[nH]c2ccccc12 (stereo unspecified),0.9,1.35,0.63
N#Cc1ccc2c(c1)CCN(CCC1CCC(NC(=O)/C=C/c3nc4ccccc4s3)CC1)CC2 (stereo unspecified),1.83,0.31,-0.08
Nc1ncc(OC2CCCCC2)c(N)n1,-1.08,0.87,-1.09
COc1ccccc1N1CCN(Cc2c(NC(C)=O)sc(C)c2C)CC1,0.73,0.56,1.44
Oc1ccc(CCNc2nc(N/N=C/c3ccc(Cl)cc3)nc(N3CCNCC3)n2)cc1,-0.62,1.75,0.33
COc1ccc(NC(=O)/C=C/c2ccc(Cl)c(C(F)(F)F)c2)cc1OCCN(C(C)C)C(C)C,11.7,8.04,5.51
O=C(Nc1ccccc1O)C1CCN(c2ncnc3cc(-c4ccc(F)cc4)sc23)CC1,1.73,2.48,-2.46
CCOC(=O)c1nc(-c2cccc(F)c2)[nH]c1N,1.32,0.39,2.23
O=C(Nc1ccc(Cn2nc(Cl)c(N3CCCNCC3)cc2=O)cc1)c1ccc(-c2ccccc2)cc1,7.36,5.68,4.52
CC[C@H](NC(=O)c1c(CCCN2CCN(c3ccccc3)CC2)c(-c2ccccc2)nc2cc(O)ccc12)c1ccccc1,7.88,6.19,10.9
CNC(=O)c1ccccc1Nc1nc(Nc2cccnc2)ncc1C,-2.88,-0.32,-0.69
O=C1c2cc(I)ccc2SC1c1ccccc1 (stereo unspecified),1.22,0.48,0.13
Cc1cc(N[C@@H](CC(C)C)C(=O)NCc2cccs2)nc(NCCc2cccs2)n1,7.52,5.28,3.84
Cc1nc2ccc(NC(=O)Nc3ccnc4ccc(C(F)(F)F)cc34)cc2o1,5.89,10.7,5.33
CC(=O)Nc1cccc(C(=O)Nc2ccc(-c3cccc(-c4nc5cc(C(F)(F)F)ccc5[nH]4)c3)cc2)c1,2.13,0.32,-0.69
COc1ccc2nccc(NC(=O)C3CCC(NCc4ccc5c(c4)NC(=O)CS5)CC3)c2c1 (stereo unspecified),4.42,2.96,0.5
COC(=O)c1cc(/C(C)=N/Nc2nc3ccccc3[nH]2)ccc1O,4.85,5.41,1.77
COc1c(C)[nH]c(C)c(-c2ccc(Oc3cccc(C(F)(F)F)c3)cc2)c1=O,10.2,10.6,4.46
CCOC(=O)c1cn(CC)c2cc(F)c(OC3CC4CCC3(C)C4(C)C)cc2c1=O (stereo unspecified),-1.86,-1.79,-3.18
c1ccc([C@H]2CN3CCSC3=N2)cc1,-0.53,2.58,-0.34
Cc1cc(N[C@@H](Cc2ccccc2)C(=O)NCCc2ccccc2)nc(NCC2CCCCC2)n1,2.97,3.86,1.29
Cc1ccc2ccccc2c1CCCON1C(=N)N=C(N)NC1(C)C,4.76,3.93,2.74
COc1ccc2nccc([C@@H](O)CN3CCC(NCc4ccc(OC)c(NC(C)=O)c4)CC3)c2c1,0.33,-2.04,-1.41

SMILES,inhibition [1] [%],inhibition [2] [%],inhibition [3] [%]
Cc1ccc(-c2nc3cc(C(=O)NC4CCN(Cc5ccccc5)CC4)ccc3[nH]2)cc1,6.09,2.07,0.96
CCCCCN1CCCC(NS(=O)(=O)c2ccc(C(=O)Nc3ccc(C(F)(F)F)cc3)cc2)C1 (stereo unspecified),6.19,4.12,1.89
Fc1cc(Cl)ccc1Nc1ccnc2cc(-c3ccc(CN4CCNCC4)o3)ccc12,1.02,1.16,1.34
O=S(=O)(NCCN1CCCC1)c1ccc(-c2cccc(CNCCc3cccs3)c2)s1,0.02,2.28,3.42
Cc1ccc2c(=NN=Cc3ccc(N(C)C)cc3)cc(C)[nH]c2c1,1.24,2.71,-5.38
CN1CCC(C(=O)Nc2cccc(-c3ccc(-c4nc5cc(C(F)(F)F)ccc5[nH]4)cc3)c2)CC1,4.82,2.75,3.82
Cc1cn(CC(=O)Nc2cccc(-c3cccc(-c4nc5cc(C(F)(F)F)ccc5[nH]4)c3)c2)c(=O)[nH]c1=O,9.16,8.95,4.55
Cc1ccc(Sc2ccc(NC(=O)CN3CCN(C(=O)c4ccco4)CC3)cc2)cc1C,9.84,9.65,6.7
N=C(N)NN=Cc1ccc2c(ccc3ccccc32)c1,7.03,8.19,3.76
Cc1cc(=NN=Cc2ccc(Cl)cc2)c2cccc(C)c2[nH]1,10.4,9.15,6.63
CS(=O)(=O)CCNCc1cccc(-c2cc3c(Nc4ccc(OCc5ccccc5)cc4)ncnc3cn2)c1,13.7,10.7,6.71
O=C(NC1CCN(c2ccnc3cc(Cl)ccc23)C1)c1ccccc1F (stereo unspecified),1.93,2.22,2.72
CN1CCC(Oc2ccc(Nc3nccc(NCC(O)c4ccccc4)n3)cc2Cl)CC1 (stereo unspecified),-2.84,-3.54,-6.09
COc1cccc(-c2cnc(-c3ccncc3)nc2C2CCN(Cc3ccc(NC(C)=O)cc3)CC2)c1,3.49,4.22,1.53
N#Cc1cc(C(=O)c2cc(Br)ccc2O)cn(C2CCCCC2)c1=O,0.39,1.1,3.8
CC(C)(C)N1CCC(N(Cc2ccc(-c3ccc(C(F)(F)F)cc3)cc2)C(=O)Cn2c(CCc3cccc(F)c3F)cc(=O)c3cccnc32)CC1,-0.12,-1.34,-1.6
COc1ccc2ncc(Cl)c(CCN3C[C@H](CNCc4ccc5c(n4)NC(=O)CS5)[C@H](O)C3)c2n1,5.41,2.07,2.02
COc1cccc(-c2cc(-c3ccc(NC(=O)c4ccccc4)cc3)c3c(N)ncnc3n2)c1,-0.77,0.31,-2.31
COc1cccc(OC(C)(C)c2nc(N[C@@H](C)c3ccccc3)c3cn[nH]c3n2)c1,1.92,-1.84,-1.65
CCCOC(=O)c1ccc(OCCCON2C(=N)N=C(N)NC2(C)C)cc1,2.28,-0.38,5.01
CCC(C)OC(=O)C1=C(C)NC2=C(C(=O)CC(c3ccc(OC)c(OC)c3)C2)C1c1cccc(O)c1 (stereo unspecified),4.07,0.16,1.16
Cc1cnc(C(=O)Nc2ccc(-c3cccc(-c4nc5ccccc5[nH]4)c3)cc2)cn1,2.19,1.94,-0.57
FC(F)(F)c1cccc(CNCCCCCNCc2ccc(Cl)cc2)c1,2.96,1.16,-0.19
COc1ccc2cc(-c3nc(-c4c(Cl)cccc4Cl)[nH]c3-c3ccnc(NCCCN4CCCCC4C)c3)ccc2c1 (stereo unspecified),0.59,-0.07,0.19
